Among the data in PubChem BioAssay (Tox21) are Potency and outcome values, retold here.

Structures are written as SMILES. Unmarked numbers belong to inactive results. Inconclusive results are not listed. Active and inactive are the calls of the source. Unless noted, the call rests on the fitted dose curve; in most records, active means well fitted curve in the direction sought with a large enough effect in the repeat runs; inconclusive means weak or mixed curves; inactive means no such curve, though single readings can be large; an effect the other way counts as inactive or inconclusive.

Assay [1] can be described thus: qHTS assay for small molecule agonists of the p53 signaling pathway (AID 651631; calls by dose curve; further: nearly all actives have a fitted effect of over 15% in size; further: potency means the concentration at half of the fitted maximal effect). Put shortly: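 Read-out is beta-lactamase FRET fluorescence measured 2 h after substrate addition at room temperature, in HCT-116 cells with a p53 response element-driven reporter exposed to compounds for 16 h at 37 °C.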
The nature of assay [2]: qHTS assay for small molecules that induce genotoxicity in human embryonic kidney cells expressing luciferase-tagged ATAD5 (AID 651632). Further: nearly all actives have a fitted effect of over 15% in size. Further: potency means the concentration at half of the fitted maximal effect. In a few lines: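 Increased luciferase signal from ATAD5-tagged reporter cells indicates DNA-damage-driven ATAD5 induction. HEK293T cells are treated for 16 hr at 37C before detection with Amplite.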
Assay [3] can be described thus: qHTS assay for small molecule agonists of the p53 signaling pathway - cell viability (AID 651633; calls by dose curve; further: nearly all actives have a fitted effect of over 30% in size; further: potency means the concentration at half of the fitted maximal effect). In a few lines:
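Viability counter-read: CellTiter-Glo luminescence (30 min, room temperature) in the same p53RE-bla plates. These plates had been exposed to compounds for 16 h at 37 C.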
For orientation: In qHTS, concentration-response curves come from the screen itself.

The nature of assay [4]: qHTS assay for small molecules that induce genotoxicity in human embryonic kidney cells expressing luciferase-tagged ATAD5 - cell viability (AID 651634; calls by dose curve; further: nearly all actives have a fitted effect of over 25% in size). In a few lines: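 Cytotoxicity counterscreen in HEK293T cells bearing an ATAD5-luciferase reporter: live-cell protease activity measured by CellTiter-Fluor fluorescence after 15.5 hr compound exposure.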
Assay [5] in a line: qHTS assay for small molecule disruptors of the mitochondrial membrane potential - cell viability (AID 720634; calls by dose curve; further: nearly all actives have a fitted effect of over 20% in size; further: potency means the concentration at half of the fitted maximal effect). Put shortly: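 After overnight attachment at 37 C, HepG2 cells received compound or DMSO vehicle for 1 hr. Viability is then taken from ATP-driven luminescence following a 30 min room-temperature CellTiter-Glo step.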
The nature of assay [6]: qHTS assay for small molecule disruptors of the mitochondrial membrane potential (AID 720635). Further: potency means the concentration at half of the fitted maximal effect. In a few lines:
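Mitochondrial membrane potential tracked with Mito-MPS dye, red aggregates (ex 540/em 590 nm) against green monomers (ex 490/em 535 nm). Compound treatment 1 hr at 37C, dye 30 min in HepG2.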

Assay [7] in a line: qHTS assay to test for compound auto fluorescence at 590 nm (red) in HepG2 cells (AID 720674). Put shortly: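 1 hr compound incubation on HepG2 cells, 37 C, 5% CO2; plate read ex 540 nm / em 590 nm; intensities reported as Rose Bengal sodium equivalents.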
The nature of assay [8]: qHTS assay to test for compound auto fluorescence at 535 nm (green) in HepG2 cells (AID 720675).
Assay [9] is described as follows: qHTS assay to test for compound auto fluorescence at 590 nm (red) in HEK293 cells (AID 720679). Put shortly:
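Red autofluorescence, HEK293 cells: 2,000 cells/well; attach 4-5 hr 37C; add 23 nL cpd or DMSO; incubate o/n 37C 5% CO2; read Ex540/Em590; Rose Bengal sodium reference.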

Assay [10] is described as follows: qHTS assay to test for compound auto fluorescence at 535 nm (green) in HEK293 cells (AID 720680).
Assay [11] is described as follows: qHTS assay to test for compound auto fluorescence at 460 nm (blue) in HEK293 cell free culture (AID 720681). Put shortly:
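Blue fluorescence (Ex 405/Em 460 nm, triamterene-equivalent) was read immediately after pin transfer of compound or DMSO into medium (DMEM, 10% FBS) without cells.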

The nature of assay [12]: qHTS assay to test for compound auto fluorescence at 590 nm (red) in HEK293 cell free culture (AID 720683). Put shortly: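 Red-channel autofluorescence of compounds in culture medium (DMEM, 10% FBS), no cells, measured at 540/590 nm. Rose Bengal sodium is the reference fluorophore for equivalence.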
A short description of assay [13]: qHTS assay to test for compound auto fluorescence at 590 nm (red) in HepG2 cell free culture (AID 720684). Put shortly: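 Plate contents were MEM with 10% FBS plus test compound or DMSO, no cells. Fluorescence was recorded with 540 nm excitation and 590 nm emission.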
The nature of assay [14]: qHTS assay to test for compound auto fluorescence at 460 nm (blue) in HepG2 cell free culture (AID 720685). In a few lines:
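Compound (23 nL) or DMSO pinned into cell-free MEM with 10% FBS; blue fluorescence read at 405/460 nm excitation/emission, expressed as auto-fluorescence equivalency to triamterene.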

Assay [15] can be described thus: qHTS assay to test for compound auto fluorescence at 535 nm (green) in HepG2 cell free culture (AID 720686).
The nature of assay [16]: qHTS assay to test for compound auto fluorescence at 460 nm (blue) in HepG2 cells (AID 720687). In a few lines: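 Blue-channel autofluorescence (Ex/Em 405/460 nm, triamterene-equivalent) was measured after 1 hr compound exposure at 37 C, 5% CO2. Cells were HepG2, plated overnight at 37 C in MEM plus 10% FBS.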
In assay [17] the target is Glucocorticoid receptor (Homo sapiens) (UniProt P04150). The experiment in a line: qHTS assay to identify small molecule agonists of the glucocorticoid receptor (GR) signaling pathway (AID 720691; active means well fitted activation curve with a large enough effect in the signal ratio in the repeat runs, not every such curve was filed as active; the % refers to the signal ratio). Put shortly:
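Agonist mode in a HeLa line carrying a GRE-controlled beta-lactamase reporter. Compounds act for 18 h at 37 C before a 2 h room-temperature FRET substrate step and fluorescence reading.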

Assay [18] is described as follows: qHTS assay to test for compound auto fluorescence at 460 nm (blue) in HEK293 cells (AID 720678). Put shortly: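 Intrinsic compound fluorescence is recorded in live HEK293 cultures after overnight incubation at 37C, 5% CO2, using excitation 405 nm and emission 460 nm. Values are referenced to triamterene.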
Assay [19] can be described thus: qHTS assay to test for compound auto fluorescence at 535 nm (green) in HEK293 cell free culture (AID 720682). Put shortly: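 Fluorescein serves as the green reference fluorophore; each compound's intrinsic emission at 535 nm (excitation 485 nm) is reported as an equivalent amount of that dye, measured in serum-containing DMEM without cells.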
Assay [20] addresses Glucocorticoid receptor (Homo sapiens) (UniProt P04150). The experiment in a line: qHTS assay to identify small molecule antagonists of the glucocorticoid receptor (GR) signaling pathway (AID 720692; active means well fitted inhibition curve with a large enough effect in the signal ratio in the repeat runs, not every such curve was filed as active; the % refers to the signal ratio). In a few lines: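 Cells plated, rested 4 h at 37 C/5% CO2; compounds in DMSO pin-transferred; dexamethasone added to 5 nM final; 18 h at 37 C; B/G FRET substrate added, 2 h room temperature; fluorescence measured.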

Chain of Glucocorticoid receptor (Homo sapiens) (P04150 whole entry, looked up): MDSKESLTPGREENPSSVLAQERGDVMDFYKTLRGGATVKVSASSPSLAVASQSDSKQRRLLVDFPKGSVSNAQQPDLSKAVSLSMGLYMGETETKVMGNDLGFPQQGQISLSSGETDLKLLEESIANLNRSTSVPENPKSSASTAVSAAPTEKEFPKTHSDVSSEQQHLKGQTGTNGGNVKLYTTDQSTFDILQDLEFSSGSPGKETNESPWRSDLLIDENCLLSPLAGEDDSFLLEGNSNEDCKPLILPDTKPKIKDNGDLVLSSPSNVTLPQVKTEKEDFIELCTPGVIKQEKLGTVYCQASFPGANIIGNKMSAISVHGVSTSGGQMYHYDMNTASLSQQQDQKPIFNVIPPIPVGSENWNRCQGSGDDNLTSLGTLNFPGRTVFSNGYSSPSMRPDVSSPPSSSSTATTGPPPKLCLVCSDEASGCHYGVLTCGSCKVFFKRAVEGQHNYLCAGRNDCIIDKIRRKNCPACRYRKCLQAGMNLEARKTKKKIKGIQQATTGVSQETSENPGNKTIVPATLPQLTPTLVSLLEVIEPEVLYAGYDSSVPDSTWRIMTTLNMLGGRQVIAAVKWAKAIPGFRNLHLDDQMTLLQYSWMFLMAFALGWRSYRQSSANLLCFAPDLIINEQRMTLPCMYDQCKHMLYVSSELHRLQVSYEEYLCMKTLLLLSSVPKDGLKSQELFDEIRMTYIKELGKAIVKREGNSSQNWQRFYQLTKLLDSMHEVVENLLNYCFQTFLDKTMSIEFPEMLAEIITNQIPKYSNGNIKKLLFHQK

Regarding `CCN`, the Potency entry in [1], in assay [2], in assay [3], in assay [4], in [5] and in assay [6] was “inactive” throughout. In addition, the Potency result in assay [11], in assay [14], in assay [16] and in assay [17] was “inactive” each time. In addition, the compound was classed as inactive in assay [7], in [8], in assay [9], in assay [10], in assay [12] and in assay [13]. Besides, in [15], the outcome was inactive.
On to `CC(C)OC(=S)S`, for which the Potency entry in assay [1], in assay [2], in assay [3], in assay [4], in [5] and in [18] was “inactive” each time. Also, the Potency entry in [11] and in [16] was “inactive” in each case. For the same compound, the outcome in assay [7], in assay [8], in [9], in assay [10], in [19] and in assay [12] was inactive. Besides, the compound was called inactive in assay [13] and in [15].
As for `Nc1ccccc1C(=O)Oc1ccc2ccccc2c1`, the Potency entry in assay [1], in assay [3], in [4], in assay [18], in assay [11] and in [14] was “inactive” each time. Moreover, the Potency entry in [16], in [17] and in assay [20] was “inactive” each time. Also, the Potency was 5.45 µM (active) in assay [2] and 61.1 µM (active) in [6]. In addition, the compound was classed as inactive in assay [7], in assay [8], in assay [9], in assay [10], in [12] and in assay [13]. In addition, the outcome in [15] was inactive.
For `CN(C)CCc1c[nH]c2cccc(O)c12`, the Potency result in [1], in assay [2], in assay [3], in [4], in assay [5] and in assay [6] was “inactive” throughout. Also, the Potency result in [11], in [14], in assay [16], in [17] and in assay [20] was “inactive” each time. In addition, the compound was called inactive in assay [7], in assay [8], in [9], in assay [10], in assay [19] and in [12]. For the same compound, the outcome in assay [13] and in assay [15] was inactive.
`c1ccc2cc3c(cc2c1)-c1cccc2cccc-3c12`: the Potency in assay [1] was 1.7 µM (active). The Potency result in assay [2], in assay [3] and in assay [5] was “inactive” in each case. For the same compound, the compound was classed as inactive in [7], in [8], in assay [9], in [10], in [19] and in assay [12]. In addition, the call in [13] and in assay [15] was inactive.
Turning to `COc1cc(N)c(Cl)cc1C(=O)NC1CN2CCC1CC2` (stereo not drawn), the Potency result in assay [1], in assay [2], in [3], in [4], in assay [5] and in [6] was “inactive” in each case. Also, the Potency result in [18], in [11], in assay [14], in assay [16], in [17] and in assay [20] was “inactive” throughout. The compound was classed as inactive in [7], in [8], in [9], in assay [10], in assay [12] and in [13]. In assay [15], the compound was called inactive.
`[CH3][Hg][Cl]`: the Potency was 30.5 µM (active) in assay [1]; 4.84 µM (active) in assay [2]; 24.3 µM (active) in assay [3]; 27.2 µM (active) in assay [5]; 19.3 µM (active) in assay [6]. Further, the result in assay [7], in [8], in [9], in [10], in [19] and in assay [12] was inactive. The result in assay [13] and in assay [15] was inactive. The Potency result in [18], in assay [11], in assay [14] and in assay [16] was “inactive” in each case.
